Measured values published in PubChem BioAssay (NCATS).
Inconclusive results are not listed. Calls of active or inactive are those of the source. Unless noted, the call rests on the fitted dose curve; in most records, active means well fitted curve in the direction sought with a large enough effect; inconclusive means small, poorly fitted or top-dose-only effect, or another doubt; inactive means no such curve, though single readings can be large; an effect the other way counts as inactive or inconclusive.

Assays:
[1] = qHTS assay for small molecule disruptors of the mitochondrial membrane potential - 1 hr assay (AID 651754; calls by dose curve; further: on the % scale 0 is the no-effect control and ±100 the full control effect; nearly all actives have a fitted effect of over 35% in size)
Procedure, shortened: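 HepG2, 2,000 cells/well, overnight attachment; cpd or DMSO 1 hr, 37C/5% CO2; Mito-MPS dye 30 min, 37C; fluorescence monomer (490/535) and aggregate (540/590).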

[2] = qHTS assay for small molecule disruptors of the mitochondrial membrane potential - 5 hr assay (AID 651755; calls by dose curve; further: on the % scale 0 is the no-effect control and ±100 the full control effect; nearly all actives have a fitted effect of over 40% in size)
Procedure, shortened: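 HepG2 cells (2,000/well), attached overnight, exposed to compound 5 hr at 37C, then Mito-MPS dye 30 min. Fluorescence read for monomers (490/535 nm) and aggregates (540/590 nm).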

[3] = biological target: Tumor necrosis factor (Homo sapiens) (UniProt P01375); test: qHTS assay to identify small molecules that stimulate Tumor Necrosis Factor-alpha (TNF-alpha) secretion (AID 651757; active means well fitted curve in the direction sought with a large enough effect in the signal ratio; the % refers to the signal ratio; further: 0% is about no effect)
Procedure, shortened: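 Read-out is HTRF, a TR-FRET sandwich of cryptate- and XL665-labeled anti-TNF-alpha antibodies detecting cytokine secreted by THP-1 cells. Cells had been incubated with test compounds at 37 C for 17 hrs beforehand.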

[4] = qHTS assay for environmental chemicals that activate the Aryl hydrocarbon Receptor (AhR) signaling pathway (AID 651777); conditions: 1A2-DRE human hepatoma cells, luciferase, 24 h; activation: stronger effect = higher value; further: % of control where 0% means no effect; nearly all actives have a fitted effect of over 15% in size
Procedure, shortened: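 Concentration–response screening used 1,200 1A2-DRE cells per well, 24 hr compound exposure (37 C, 5% CO2), and One-Glo luminescence as the AhR-driven CYP1A2 reporter signal.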

[5] = biological target: Peroxisome proliferator-activated receptor alpha (Homo sapiens) (UniProt Q07869); test: qHTS assay for small molecule agonists of the peroxisome proliferator-activated receptor alpha (PPARalpha) signaling pathway (AID 651778); conditions: PathHunter PPARalpha complementation, chemiluminescence, 6 h; stronger effect = higher value; further: % of control where 0% means no effect
Procedure, shortened: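 Enzyme-fragment complementation assay in which ligand-bound PPARalpha translocates and forms an active enzyme that generates chemiluminescence. Cells were plated overnight, exposed to compound for 6 hr at 37 C, and then given detection reagent for 60 min at room temperature.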

[6] = biological target: Nuclear receptor ROR-gamma (Homo sapiens) (UniProt P51449); test: qHTS assay for small molecule antagonists of the retinoid-related orphan receptor gamma (ROR-gamma) signaling pathway (AID 651802);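 further: luciferase reporter luminescence driven by ROR response element; series mostly up to about 92 µM; on the % scale 0 is the no-effect control and ±100 the full control effect; nearly all actives have a fitted effect of over 60% in size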
Procedure, shortened: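 CHO, TET-inducible ROR + RORE-LUC reporter, 1536-well qHTS. Compound pinned, doxycycline added, 16hr 37C/5% CO2. ONE-Glo, 30 min RT, luminescence; signal drop scored as antagonism.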

[7] = qHTS assay for small molecule agonists of the antioxidant response element (ARE) signaling pathway measured by Nrf2-dependant transcriptional activity (AID 720636; active means well fitted curve in the direction sought with a large enough effect in the repeat runs; an effect the other way counts as inactive or inconclusive;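 further: HepG2 cells with an ARE-driven luciferase reporter; % of control where 0% means no effect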)
Procedure, shortened: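 Attachment 6 hr at 37 C, then compound versus DMSO vehicle for 16 hr in ARE-luc HepG2 cells (1% dialyzed FBS); luminescence recorded 30 min after ONE-Glo addition at room temperature.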

[8] = qHTS assay for small molecule antagonists of the retinoid-related orphan receptor gamma (ROR-gamma) signaling pathway - cell viability counter screen (AID 720652; active means well fitted curve in the direction sought with a large enough effect in the repeat runs; an effect the other way counts as inactive or inconclusive;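 further: series mostly up to about 92 µM; compound exposure lasted 16 hr before ATP read; on the % scale 0 is the no-effect control and ±100 the full control effect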)
Procedure, shortened: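 Luminescence from CellTiter-Glo after 30 min at room temperature reported cellular ATP as the cytotoxicity measure. Cells were the CHO reporter line with doxycycline-induced ROR-gamma expression, exposed to compound for 16 hr at 37 C.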

[9] = qHTS assay for small molecule agonists of the antioxidant response element (ARE) signaling pathway measured by Nrf2-dependant transcriptional activity - cell viability counter screen (AID 720653; active means well fitted curve in the direction sought with a large enough effect in the repeat runs; an effect the other way counts as inactive or inconclusive; further: on the % scale 0 is the no-effect control and ±100 the full control effect); conditions: ARE-bla HepG2 viability, CellTiter-Glo ATP luminescence, 16 h; stronger effect = lower value
Procedure, shortened: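 ARE-bla HepG2 cells treated with compounds for 16 h at 37C; this counter screen measures viability as intracellular ATP by CellTiter-Glo luminescence after 30 min at room temperature.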

[10] = qHTS assay for cell viability of the p53RE-bla HCT-116 cell line (AID 743292); further: on the % scale 0 is the no-effect control and ±100 the full control effect; nearly all actives have a fitted effect of over 55% in size
Procedure, shortened: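 Compound-exposed HCT-116 (p53RE-bla) cells, 4,000 per well, were kept 16 h at 37 C following a 5 h preincubation. Cell number was estimated from total ATP by CellTiter-Glo luminescence read after 30 min at room temperature.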

[11] = biological target: Nuclear receptor subfamily 1 group I member 2 (Rattus norvegicus) (UniProt Q9R1A7); test: qHTS assay for small molecule activators of the rat pregnane X receptor (rPXR) signaling pathway (AID 651751; call rule not given here; further: 0% is about no effect); conditions: rPXR reporter cells, luciferase (One-Glo), 24 h
[12] = qHTS assay for small molecule activators of the human pregnane X receptor (PXR) signaling pathway (AID 720659; call rule not given here; further: 0% is about no effect)
[13] = qHTS assay for cell viability of HEK293 cells (AID 743288); conditions: ATP luminescence (CellTiter-Glo), 18 h, stronger effect = lower value; further: on the % scale 0 is the no-effect control and ±100 the full control effect; nearly all actives have a fitted effect of over 50% in size
Procedure, shortened: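 The Tox21 protocol used parental HEK293 cells treated for 18 h at 37 C with compounds delivered by pintool; ATP-coupled luminescence after 30 min at room temperature gave viability.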

Tumor necrosis factor (Homo sapiens), sequence (P01375 whole entry, looked up): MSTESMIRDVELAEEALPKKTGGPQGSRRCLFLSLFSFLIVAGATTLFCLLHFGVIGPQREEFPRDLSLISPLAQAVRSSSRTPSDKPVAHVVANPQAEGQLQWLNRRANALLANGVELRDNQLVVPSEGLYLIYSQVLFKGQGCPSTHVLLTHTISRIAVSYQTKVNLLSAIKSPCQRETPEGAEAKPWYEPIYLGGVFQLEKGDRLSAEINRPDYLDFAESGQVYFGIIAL
Peroxisome proliferator-activated receptor alpha (Homo sapiens), sequence (Q07869 whole entry, looked up, the tested form may be a part): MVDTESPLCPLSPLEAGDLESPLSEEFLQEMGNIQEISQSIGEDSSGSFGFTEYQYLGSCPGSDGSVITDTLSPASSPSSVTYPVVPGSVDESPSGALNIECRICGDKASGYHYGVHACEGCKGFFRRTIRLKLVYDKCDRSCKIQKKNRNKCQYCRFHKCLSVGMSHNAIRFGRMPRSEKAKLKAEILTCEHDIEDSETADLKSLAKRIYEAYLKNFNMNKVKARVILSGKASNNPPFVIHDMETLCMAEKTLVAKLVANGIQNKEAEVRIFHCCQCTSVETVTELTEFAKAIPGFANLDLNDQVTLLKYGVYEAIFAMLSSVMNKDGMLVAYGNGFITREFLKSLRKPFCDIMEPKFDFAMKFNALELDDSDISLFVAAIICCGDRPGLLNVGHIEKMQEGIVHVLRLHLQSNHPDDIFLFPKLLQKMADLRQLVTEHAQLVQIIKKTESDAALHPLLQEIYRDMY
Nuclear receptor ROR-gamma (Homo sapiens), sequence (P51449 whole entry, looked up): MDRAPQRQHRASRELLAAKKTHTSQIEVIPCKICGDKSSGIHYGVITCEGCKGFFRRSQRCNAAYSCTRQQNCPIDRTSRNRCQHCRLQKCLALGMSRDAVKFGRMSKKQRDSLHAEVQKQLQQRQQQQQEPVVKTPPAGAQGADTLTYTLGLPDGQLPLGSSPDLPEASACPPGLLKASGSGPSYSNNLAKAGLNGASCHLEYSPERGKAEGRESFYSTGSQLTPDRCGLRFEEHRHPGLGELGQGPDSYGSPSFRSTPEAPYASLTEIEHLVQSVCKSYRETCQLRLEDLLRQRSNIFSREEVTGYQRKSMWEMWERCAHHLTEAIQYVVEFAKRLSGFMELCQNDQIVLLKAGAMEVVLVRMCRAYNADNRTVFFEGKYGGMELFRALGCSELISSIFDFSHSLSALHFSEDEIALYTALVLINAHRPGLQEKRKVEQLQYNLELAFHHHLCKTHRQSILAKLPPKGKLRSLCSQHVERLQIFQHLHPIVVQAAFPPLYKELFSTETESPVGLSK
Nuclear receptor subfamily 1 group I member 2 (Rattus norvegicus), sequence (Q9R1A7 whole entry, looked up): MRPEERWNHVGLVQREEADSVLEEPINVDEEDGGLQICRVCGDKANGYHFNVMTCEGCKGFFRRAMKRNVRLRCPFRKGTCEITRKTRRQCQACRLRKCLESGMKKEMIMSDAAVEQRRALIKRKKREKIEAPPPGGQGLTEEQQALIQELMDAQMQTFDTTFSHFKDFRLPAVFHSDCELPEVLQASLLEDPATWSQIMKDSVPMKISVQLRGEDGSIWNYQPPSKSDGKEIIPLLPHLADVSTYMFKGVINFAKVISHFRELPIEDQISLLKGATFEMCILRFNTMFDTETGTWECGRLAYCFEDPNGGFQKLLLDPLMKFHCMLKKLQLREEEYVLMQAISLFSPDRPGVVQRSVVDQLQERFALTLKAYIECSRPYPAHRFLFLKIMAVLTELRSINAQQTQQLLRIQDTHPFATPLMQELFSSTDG

Cc1ccc2ncccc2c1
inactive: Potency [1] | Potency [2] | Potency [3] | activation [4] 3.02% | max response [5] -2.02% | Potency [6] | outcome [7] | Potency [8] | max response [9] 5.85% | Potency [10] | max response [11] 2.4% | outcome [12]

CC(=O)Nc1ccc(N)cc1
inactive: Potency [1] | Potency [2] | Potency [3] | activation [4] -0.109% | max response [5] 0.154% | Potency [6] | outcome [7] | Potency [8] | max response [9] 2.9% | max response [13] -3.85% | Potency [10] | max response [11] 9.42% | outcome [12]

CCC=O
inactive: Potency [1] | Potency [2] | Potency [3] | activation [4] -0.0092% | max response [5] -0.926% | Potency [6] | outcome [7] | max response [9] -3.76% | max response [13] 1.05% | Potency [10] | max response [11] 1.07% | outcome [12]

CC(=O)CC(C)C
inactive: Potency [1] | Potency [2] | Potency [3] | activation [4] -0.041% | max response [5] -2.67% | Potency [6] | outcome [7] | Potency [8] | max response [9] 4.78% | Potency [10] | max response [11] -2.17% | outcome [12]

FC(F)(F)c1cccc(Cl)c1
inactive: Potency [1] | Potency [2] | Potency [3] | activation [4] -0.497% | max response [5] -9.21% | Potency [6] | outcome [7] | Potency [8] | max response [9] -9.33% | Potency [10] | max response [11] -6.22% | outcome [12]

CCCCCCC=O
inactive: Potency [1] | Potency [2] | Potency [3] | activation [4] -0.184% | max response [5] -2.2% | Potency [6] | outcome [7] | Potency [8] | max response [9] 14.6% | Potency [10] | max response [11] -7.57% | outcome [12]

CCC(C)(C)OC
inactive: Potency [1] | Potency [2] | Potency [3] | activation [4] 0.579% | max response [5] -8.98% | Potency [6] | outcome [7] | Potency [8] | max response [9] -14.5% | max response [13] -19.7% | Potency [10] | max response [11] -4.5% | outcome [12]

C=C(C)C(N)=O
inactive: Potency [1] | Potency [2] | Potency [3] | activation [4] -1.72% | max response [5] -6.13% | Potency [6] | outcome [7] | Potency [8] | max response [9] -10.7% | max response [13] -1.33% | Potency [10] | max response [11] 2.1% | outcome [12]

O=C(Cl)c1ccccc1[N+](=O)[O-]
inactive: Potency [1] | Potency [2] | Potency [3] | activation [4] 0.05% | max response [5] 3.57% | Potency [6] | outcome [7] | Potency [8] | max response [9] 18.8% | max response [13] -5.53% | Potency [10] | max response [11] 1.88% | outcome [12]

C=CCOC(=O)COCCC(C)C
inactive: Potency [1] | Potency [2] | Potency [3] | activation [4] -0.312% | max response [5] -5.81% | Potency [6] | outcome [7] | Potency [8] | max response [9] 5.49% | Potency [10] | max response [11] -3.06% | outcome [12]

C=C(C)C(=O)OC
inactive: Potency [1] | Potency [2] | Potency [3] | activation [4] 0.279% | max response [5] 0.595% | Potency [6] | outcome [7] | Potency [8] | max response [9] 4.29% | max response [13] 0.0882% | Potency [10] | max response [11] 2.17% | outcome [12]

CSCCC=O
inactive: Potency [1] | Potency [2] | Potency [3] | activation [4] -0.987% | max response [5] 13.7% | Potency [6] | outcome [7] | Potency [8] | max response [9] -0.733% | Potency [10] | max response [11] 4.33%

CCCCC(=O)N(C)C
inactive: Potency [1] | Potency [2] | Potency [3] | activation [4] 1.62% | max response [5] -3.71% | Potency [6] | outcome [7] | max response [9] -1.17% | max response [13] -5.96% | Potency [10] | max response [11] -1.49% | outcome [12]

CC(C)(O)CCC(C)(C)O
inactive: Potency [1] | Potency [2] | Potency [3] | activation [4] 1.58% | max response [5] -3.81% | Potency [6] | outcome [7] | Potency [8] | max response [9] -2.27% | max response [13] 2.13% | Potency [10] | max response [11] 3.24% | outcome [12]
